# Assay outcomes (PubChem)
# Shown is part of a subset that was picked to be rich in hits.
# HT1080 IDH1KD tx = kills HT-1080 cells with IDH1 knockdown; actives 2% (n = 360,000); HT-1080 IDH1 knockdown viability, ATP luminescence, 48 h; Potency, µM (highest dose often 46.1 µM), for inactives: at the highest dose activity, negative = toxicity, usual class: cytotoxic;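 note: potency is the fitted concentration of half-maximal effect; 0% = DMSO wells and -100% = cell-free medium wells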
#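 IDH1KD HT-1080 cells, 750/well, RPMI + 5% FBS; compound pinned after 2 h settling; 48 h, 37 °C; CellTiter-Glo luminescence; % activity normalised to DMSO and no-cell wells; curves fitted, classed by r2 and efficacy.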
# ALOX12 inh = inhibitors of human 12S-lipoxygenase ALOX12. Potency, µM (doses to about 108 µM), without a hit: top-dose activity change, negative = inhibition, actives largely listed as inhibitors. actives 1.1% (n = 580,000). purified 12hLO, xylenol orange hydroperoxide absorbance; note: potency is the fitted concentration of half-maximal effect
# Target sequence (P18054 whole entry, looked up): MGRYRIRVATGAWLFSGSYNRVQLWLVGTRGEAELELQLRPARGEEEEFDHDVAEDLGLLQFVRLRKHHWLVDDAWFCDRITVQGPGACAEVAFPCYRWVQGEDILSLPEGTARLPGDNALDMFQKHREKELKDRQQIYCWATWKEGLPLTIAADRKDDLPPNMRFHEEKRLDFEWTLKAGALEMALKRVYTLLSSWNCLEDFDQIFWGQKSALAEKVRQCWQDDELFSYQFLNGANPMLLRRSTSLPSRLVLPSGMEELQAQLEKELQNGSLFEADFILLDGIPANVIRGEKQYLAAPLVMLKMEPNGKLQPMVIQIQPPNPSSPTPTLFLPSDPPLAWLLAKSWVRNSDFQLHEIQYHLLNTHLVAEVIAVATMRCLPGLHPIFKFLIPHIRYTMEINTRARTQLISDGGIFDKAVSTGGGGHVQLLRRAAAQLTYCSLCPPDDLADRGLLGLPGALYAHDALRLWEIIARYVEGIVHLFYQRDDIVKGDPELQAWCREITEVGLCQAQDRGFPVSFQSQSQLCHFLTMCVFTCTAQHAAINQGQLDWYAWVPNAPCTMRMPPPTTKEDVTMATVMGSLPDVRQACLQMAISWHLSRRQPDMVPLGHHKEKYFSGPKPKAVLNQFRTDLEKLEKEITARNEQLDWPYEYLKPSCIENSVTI
#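 Purified human 12hLO (150 nM final) in 25 mM Hepes, 0.01% Triton X-100, pH 7.0 was preincubated 15 min at room temperature with compound. Then 40 uM arachidonic acid was added, 30 min. Hydroperoxide was read by Fe-XO absorbance ratio 573/405 nm.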
# TDP1 cell CPT = growth inhibition of DT40 Tdp1-/-;hTDP1 cells with camptothecin (screen for TDP1 inhibitors) | chicken DT40 Tdp1-/-;hTDP1 cells + 20 nM CPT, ATP luminescence, 48 h | actives 12% (n = 420,000) | Potency, µM (doses to about 46.2 µM), for inactives: top-dose activity change, negative = growth inhibition, hits mostly inhibitors; note: potency is the fitted concentration of half-maximal effect; nearly all actives have a fitted effect of over 55% in size
#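 Chicken DT40 Tdp1-/- cells stably complemented with human TDP1 were seeded at 400 cells/well in medium containing 20 nM camptothecin, exposed to pin-transferred compounds, and grown at 37 °C for at least 48 hr. Viability was read as ATP luminescence.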
# IL1B secr inh = inhibitors of inflammasome signaling (IL-1 beta secretion). THP-1 LPS/ATP IL-1B secretion, AlphaLISA, 16 h; active compounds read low. activity change, % at 57.5 µM. actives 4.7% (n = 360,000). AID 743279; in the data active = activity change below about -50%; inconclusive = mostly about -30% to -49%
#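 THP-1 cells pretreated 1 hr with compounds (up to 57.5 uM final), then stimulated with LPS (250 ng/mL final) plus ATP (1.25 mM final); secreted IL-1B measured by AlphaLISA after 16 hr, decreased signal indicating inhibition.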
# DT40 TDP1 no CPT = qHTS for Inhibitors of human tyrosyl-DNA phosphodiesterase 1 (TDP1): qHTS in cells in absence of CPT. AID 686978, 2013. actives 15% (n = 420,000). Potency, µM (top dose mostly 46.2 µM), inactives show top-dose activity change, negative = growth inhibition, hits mostly inhibitors. DT40 Tdp1-/- hTDP1 cells, no CPT, ATP luminescence, 48 h; note: potency is the fitted concentration of half-maximal effect; nearly all actives have a fitted effect of over 55% in size
#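 Chicken DT40 Tdp1-/- cells stably complemented with human TDP1 were seeded at 400 cells/well with DMSO in place of 20 nM camptothecin. After compound pinning, cells grew at least 48 hr at 37 °C; viability read by CellTiter-Glo luminescence.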
# HT1080-NT tox = kills 2HG-producing HT-1080-NT fibrosarcoma cells. HT-1080-NT fibrosarcoma viability, CellTiter-Glo ATP luminescence, 48 h. Potency, µM (titrated, usually from 46.1 µM), without a hit: at the top dose activity, negative = less viability, usual class: cytotoxic. actives 1.6% (n = 360,000);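 note: NT is the 2HG producing partner of a matched IDH1 knockdown line; potency is the fitted concentration of half-maximal effect; 0% = DMSO-treated cells and -100% = media-only wells without cells; nearly all actives have a fitted effect of over 55% in size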
#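 HT-1080-NT fibrosarcoma cells (2HG-overproducing), 750 cells/well in RPMI with 5% FBS, dosed after 2 h and incubated 48 h at 37C. CellTiter-Glo luminescence normalized to DMSO and no-cell wells; concentration-response curves fitted and classed.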
# * marks the source's active call; other numbers are inactive results; i = inactive; ? = inconclusive; · = not tested or not shown; [ ] = remark or other dose. Unless noted, calls come from the whole dose curve; as a rule, active = well fitted curve in the direction sought with a large enough effect; inconclusive = small, poorly fitted or top-dose-only effect, or another doubt; inactive = no such curve, though single readings can be large; an effect the other way counts as inactive or inconclusive. Unless noted, % is set by controls: 0 for no effect and ±100 for the full control effect.
SMILES,HT1080 IDH1KD tx,ALOX12 inh,TDP1 cell CPT,IL1B secr inh,DT40 TDP1 no CPT,HT1080-NT tox
CCOc1ccc(NC(=O)CCn2c(-c3ccc(F)cc3)cc(C(C)=O)c2C)cc1,·,-17%,21µM*,·,23µM*,·
CCOC(=O)N1CCC(Nc2c(Nc3ccc(F)cc3)c(=O)c2=O)CC1,-1%,-26%,-18%,31,-11%,-13%
CCOc1ccc(N2C(=O)CC(Sc3nc4ccc(OCC)cc4s3)C2=O)cc1 (stereo not drawn),18%,0%,4.1µM*,14,4.6µM*,17%
O=Cc1ccc(OCc2ccc(Cl)c(Cl)c2)cc1,·,2%,·,·,·,·
CC(=O)c1ccc(NC(=O)C2CCCN2S(=O)(=O)c2ccc(C)cc2)cc1 (stereo not drawn),0%,4%,?,124,?,6%
CC(C)Oc1ccccc1-c1cc(C(=O)N/N=C/c2cccnc2)c2ccccc2n1,-28%,i,?,i,?,-11%
COC(=O)CNC(=O)N1CCCCCCNC(=O)[C@@H]2C[C@@H](c3nc(-c4cccnc4)no3)C[C@@H]21,·,44%,·,·,·,·
COc1ccccc1CNc1nc2cc(-c3sccc3C)sc2c(=O)n1C,-1%,-20%,18µM*,-9,16µM*,14%
COc1cc2ccccc2cc1C(=O)N(CCN(C)C)c1nc2ccc(C)cc2s1,16µM*,?,?,-21,?,23µM*
Oc1c(Br)cc(Br)cc1/C=N/c1nccs1,-15%,-16%,?,24,18µM*,-13%
Cc1cc(C)cc(NC(=O)CC(C)n2nc(C)cc2C)c1 (stereo not drawn),·,-12%,21µM*,·,?,·
O=C(c1ccc(N2CCCCC2)c([N+](=O)[O-])c1)N1CCN(c2ccccn2)CC1,1%,14%,-28%,-7,?,7%
O=C(NCCCN1CCCCC1)c1sc2ncccc2c1-n1cccc1,·,-11%,-19%,·,-13%,·
CCC(=O)c1ccc(OC(=O)c2ccc(OC)c(I)c2)cc1,·,-4%,·,·,·,·
Cc1ccc(C(=O)c2oc3ccccc3c2NC(=O)c2cc(=O)c3cc(C)ccc3o2)cc1,·,-14%,-10%,·,-10%,·
COc1cccc(-c2cc3nc(-c4ccccc4)cc(N4CCC5(CC4)OCCO5)n3n2)c1,5%[9.24 µM],3%[57.4 µM],?,?,21µM*,?
COc1ccc(/C=C/c2ccnc3ccccc23)c(OC)c1,·,·,22µM*,·,18µM*,·
Cc1ccccc1NC(=O)c1ccc(C)c(S(=O)(=O)N2CCN(C)CC2)c1,2%,-10%,-5%,0,19%,7%
COc1ccc(OCC(=O)N/N=C/c2ccc(OC)c(OC)c2C(=O)O)cc1,6%,-4%,-14%,-4,-2%,9%
C[C@H](CO)N1C[C@H](C)[C@@H](CN(C)C(=O)Nc2ccc(C(F)(F)F)cc2)Oc2ccc(NC(=O)C3CCCCC3)cc2C1=O,-2%,-20%,?,-53*,?,-3%
Nc1nc2ccc(S(=O)(=O)N3CCCCC3)cc2s1,1%,?,8.2µM*,-106*,9.2µM*,0%
